From PubChem BioAssay
Most compounds without a hit are left out; they make up all but 2.4% or so of the library.
CRFBP-R2 block – blocks CRF-induced signaling of the CRF-BP/CRF-R2 complex; HEK293 CRF-R2/CRF-BP, CRF-induced calcium fluorescence; AID 588475; 350,000 tested, 0.59% active; inhibition, % at 11.8 µM;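 active = inhibition of the ligand-induced calcium signal above about 50% at the single tested concentration, limit read from the data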
HTR2A ag – activates the mouse 5-HT2A serotonin receptor; CHO-K1 mHTR2A beta-arrestin complementation, luminescence; percent of 30 µM serotonin response; activation, % at 7.6 µM; AID 624169; 360,000 tested, 0.66% active; P35363;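 active = activation above a run cutoff, the mean activation of all tested compounds plus 3 SD, cut at about 14% in these data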;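 also: 0% = plate median of compound wells and 100% = 30 µM serotonin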
TLR4 MyD88 comp – TLR4-MyD88 interaction inhibition in cells; HeLa CL3-4 TLR4/MyD88 BLA complementation, FRET ratio; O00206+Q99836; AID 861; 200,000 tested, 0.18% active; inhibition, % at 8.4 µM; in the data active = inhibition above about 25%;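 also: 0% = vehicle and 100% = reference inhibitor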
NOD2 RIPK2 PPI – inhibitors of human NOD2-RIPK2 interaction. O43353. CHO BLA complementation NOD2-RIPK2, CCF4 ratio. inhibition, % at 4.98 µM. 360,000 tested, 0.38% active. AID 624267; in the data active = inhibition above about 21%;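 also: 0% = vehicle only and 100% = reference blocker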
TLR9-MyD88 block – inhibitors of human TLR9-MyD88 binding; Q9NR96+Q99836; CHO BLA complementation TLR9-MyD88, CCF4 FRET ratio; inhibition, % at 4.98 µM; 340,000 tested, 0.21% active; AID 504734;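 active = inhibition above the mean over all tested compounds plus 3 SD, cut at about 21% in these data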;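 also: 0% = DMSO only wells and 100% = clavulanate BLA inhibitor control wells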
ABHD5 PLIN5 PPI – blocks binding of human ABHD5 to perilipin-5; Q00G26+Q8WTS1; Split G. princeps luciferase complementation, luminescence, 4 h; inhibition, % at 4 µM; 360,000 tested, 0.78% active;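 active = inhibition above the mean inhibition across every tested compound plus 3 SD, cut at about 22% in these data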;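 also: 0% = DMSO only wells and the 100% control is not disclosed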
Target sequence (Q00G26 whole entry, looked up): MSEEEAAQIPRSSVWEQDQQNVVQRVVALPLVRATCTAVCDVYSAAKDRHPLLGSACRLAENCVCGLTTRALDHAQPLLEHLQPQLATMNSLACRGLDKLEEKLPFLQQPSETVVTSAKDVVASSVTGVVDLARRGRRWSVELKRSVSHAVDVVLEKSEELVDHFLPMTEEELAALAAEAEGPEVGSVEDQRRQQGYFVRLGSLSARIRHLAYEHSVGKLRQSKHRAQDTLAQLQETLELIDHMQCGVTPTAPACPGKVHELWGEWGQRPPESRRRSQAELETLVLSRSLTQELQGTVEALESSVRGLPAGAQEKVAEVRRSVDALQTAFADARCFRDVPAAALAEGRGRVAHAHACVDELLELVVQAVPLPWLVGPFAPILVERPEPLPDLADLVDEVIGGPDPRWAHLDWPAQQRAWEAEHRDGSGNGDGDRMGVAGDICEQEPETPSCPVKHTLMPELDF
Target sequence (Q8WTS1 whole entry, looked up): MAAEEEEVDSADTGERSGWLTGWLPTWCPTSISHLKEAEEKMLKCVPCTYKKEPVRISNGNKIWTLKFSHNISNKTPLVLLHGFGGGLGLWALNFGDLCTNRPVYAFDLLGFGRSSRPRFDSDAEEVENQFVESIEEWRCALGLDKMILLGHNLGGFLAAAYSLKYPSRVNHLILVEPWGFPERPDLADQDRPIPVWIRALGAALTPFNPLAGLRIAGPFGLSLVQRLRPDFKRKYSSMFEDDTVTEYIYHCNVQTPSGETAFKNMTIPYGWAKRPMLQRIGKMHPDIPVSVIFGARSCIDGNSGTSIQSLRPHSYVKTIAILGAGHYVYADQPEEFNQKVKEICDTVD
TLR9-MyD88 cf – TLR9-MyD88 interaction inhibition, confirmation; shares compounds with TLR9-MyD88 block; CHO TLR9/MyD88 BLA complementation, CCF4 FRET ratio; inhibition, % at 4.98 µM; 680 tested, 51% active; AID 540250;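 active = mean inhibition across three repeats above about 21% taken from the earlier screen, limit read from the data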;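 also: blue over green emission ratio reports constitutive TLR9 MyD88 association via BLA complementation; 0% = DMSO vehicle wells and 100% = clavulanate BLA inhibitor wells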
BLA counter-1 – beta-lactamase reporter inhibition, counter-screen artifact | shares compounds with TLR9-MyD88 block | CHO-BLA cells, CCF4 FRET ratio, BLA reporter | 680 tested, 7% active | inhibition, % at 4.98 µM;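 active = mean inhibition above a 50% cutoff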;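 also: counterscreen of TLR9-MyD88 hits on CMV-driven BLA in CHO-K1 cells; 0% = DMSO alone and 100% = clavulanate blocking BLA; higher means less blue over green ratio so more BLA blockade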
TLR9 CHO tox – counter-screen for TLR9-MyD88 inhibitors: cytotoxicity in CHO cells | luminescence | AID 588336 | 680 tested, 39% active | inhibition, % at 4.98 µM | shares compounds with TLR9-MyD88 block; in the data active = inhibition above about 11%
ABHD5 PLIN5 conf – ABHD5-PLIN5 interaction inhibition, confirmed; shares compounds with ABHD5 PLIN5 PPI; biochemical ABHD5-PLIN5 interaction, luminescence; inhibition, % at 4 µM; 2,200 tested, 67% active; AID 651612; in the data active = inhibition above about 23%;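 also: 0% = DMSO vehicle wells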
HNF4 counter – active in HNF4 split-luciferase counter-screen for ABHD5-PLIN5 inhibitors. shares compounds with ABHD5 PLIN5 PPI. HNF4 dimerization, luminescence, biochemical. inhibition, % at 4 µM. 2,200 tested, 77% active. AID 651674;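 active = mean inhibition across replicate wells exceeding the computed hit threshold, cut at about 13% in these data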;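 also: light from luciferase halves that rejoin when HNF4 fusion proteins dimerize; 0% = DMSO only wells and the 100% control is not given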
NOD2-RIPK2 conf – confirmation of human NOD2-RIPK2 interaction inhibitors. inhibition, % at 4.98 µM. AID 624370. 1,200 tested, 70% active. CHO cells, NOD2-RIPK2 BLA complementation, CCF4 FRET. shares compounds with NOD2 RIPK2 PPI;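 active = mean inhibition across replicates above a set limit taken from the earlier primary screen, cut at about 21% in these data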;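 also: 0% = DMSO-only wells and the high end = clavulanate BLA-blocked wells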
BLA counter-2 – counter-screen for NOD2-RIPK2 interaction inhibitors: BLA reporter | shares compounds with NOD2 RIPK2 PPI | CHO BLA reporter, CCF4 FRET ratio, counterscreen | inhibition, % at 4.98 µM | 1,200 tested, 57% active | AID 624371;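 active = mean inhibition above the low-control mean inhibition plus three low-control SD, cut at about 11% in these data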;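 also: 0% = DMSO only wells and 100% = clavulanate high control wells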
Active calls of the source: *; x = no result shown.

SMILES	CRFBP-R2 block	HTR2A ag	TLR4 MyD88 comp	NOD2 RIPK2 PPI	TLR9-MyD88 block	ABHD5 PLIN5 PPI	TLR9-MyD88 cf	BLA counter-1	TLR9 CHO tox	ABHD5 PLIN5 conf	HNF4 counter	NOD2-RIPK2 conf	BLA counter-2
O=C(c1ccccc1)c1ccccc1N1C(=O)C=CC1=O	5	-7	x	70*	33*	44*	26*	5	96*	45*	105*	69*	16*
COc1ccc(CN(C)C(=O)[C@H]2O[C@@H](n3ccc(N)nc3=O)[C@H](O)[C@@H]2O)cc1OC	x	4	x	-6	x	4	x	x	x	x	x	x	x
CC(C)(C)c1ccc(S(=O)(=O)NC(=O)C2(C)CCN2C(=O)Cc2ccc(-c3ccccc3)cc2)cc1 (stereo not drawn)	x	14	x	-17	x	-3	x	x	x	x	x	x	x
O=C(O)C1CCCN(C(=O)c2cccc3ccccc23)C1 (stereo not drawn)	1	3	x	-4	0	6	x	x	x	x	x	x	x
CCOC(=O)C1=CCC(c2ccccc2C)N(S(=O)(=O)c2ccc(C)cc2)C1 (stereo not drawn)	x	-2	x	-4	x	-6	x	x	x	x	x	x	x
COc1ccc2[nH]c(=O)c(CN(Cc3nnnn3Cc3ccco3)C3CCCCC3)cc2c1	16	2	-6	-1	-2	21	x	x	x	x	x	x	x
COc1ccc(S(=O)(=O)N2CCNC(=O)C2)cc1Br	-8	1	14	6	22*	9	-3	0	2	x	x	x	x
Cc1ccccc1Oc1cc(-n2ncc(Cl)c(Cl)c2=O)ncn1	65*	0	-8	26*	35*	9	38*	24	99*	x	x	76*	-3
CCCCN(C=O)c1c(CC)nc2c(OCc3ccc(Cl)cc3)cccn12	x	-5	x	8	x	6	x	x	x	x	x	x	x
Nc1ccc2nc3c(=O)n(C4CCCCC4)c(=O)[nH]c3nc2c1	-119	-2	x	41*	35*	-8	18	23	1	x	x	59*	66*
CC(C)CCN1C(=O)c2cccc3c(N)ccc(c23)C1=O	-101	6	x	70*	55*	2	33*	29	1	x	x	64*	70*
OC[C@@H](O)C(O)[C@@H](O)CO (stereo partly drawn)	x	-2	x	-7	x	1	x	x	x	x	x	x	x
COc1cccc(NC(=O)CN2C(=O)NC3(CCCc4ccccc43)C2=O)c1 (stereo not drawn)	1	0	x	-8	6	92*	x	x	x	4	2	x	x
CCN(CC)c1ccc(/C=C/c2cc(-c3ccccc3)c3ccccc3n2)cc1	-51	5	x	69*	55*	1	70*	80*	5	x	x	80*	86*
COc1ccc(C2=NS(=O)(=O)N(C)C(C(=O)N3CCN(C)CC3)=C2)cc1	4	-4	x	3	-4	-1	x	x	x	x	x	x	x
Cc1ccccc1Nc1cccc2nonc12	-42	2	23	41*	46*	-13	22*	28	-2	x	x	53*	57*
COc1cc(/C=C/C(=O)/C=C(O)/C=C/c2ccc(O)c(OC)c2)ccc1O	-75	-2	x	54*	28*	13	30*	28	6	x	x	55*	57*
Cc1ccc(S(=O)(=O)Nc2cccc3ncccc23)s1	7	-5	19	55*	44*	-1	20	8	101*	x	x	x	x
CCOc1ccc(/C=C/C(=O)Nc2cccc(C(C)=O)c2)cc1	-35	0	-14	5	-3	-3	x	x	x	x	x	x	x
CCCC(=O)N1CCN(c2nc3ccccc3s2)CC1	-11	3	x	-3	-2	0	x	x	x	x	x	x	x
COc1ccc2oc(=O)c(-c3nnc(N)s3)cc2c1	-23	2	4	17	21*	2	8	11	-3	x	x	x	x
OCCN(CCO)c1nc(N2CCCCC2)c2nc(N(CCO)CCO)nc(N3CCCCC3)c2n1	-138	1	10	36*	25*	-4	16	20	2	x	x	47*	51*
COCCNC(=O)C1(C)CCN(C(=O)c2cc(-c3ccccc3)cs2)C1 (stereo not drawn)	x	4	x	-5	x	7	x	x	x	x	x	x	x
COc1ccccc1S(=O)(=O)Cc1ccc(C(=O)NCc2ccco2)o1	4	-1	x	-5	-12	9	x	x	x	x	x	x	x
COc1ccccc1N(C(C)=O)C1=C(Cl)C(=O)c2ccccc2C1=O	-101	1	x	90*	65*	93*	86*	23	102*	100*	111*	96*	51*
SMILES	CRFBP-R2 block	HTR2A ag	TLR4 MyD88 comp	NOD2 RIPK2 PPI	TLR9-MyD88 block	ABHD5 PLIN5 PPI	TLR9-MyD88 cf	BLA counter-1	TLR9 CHO tox	ABHD5 PLIN5 conf	HNF4 counter	NOD2-RIPK2 conf	BLA counter-2
CC(=O)NC(c1ccc(F)c(F)c1)c1nc(-c2cccc(C(=O)O)c2)cs1 (stereo not drawn)	x	2	x	-13	x	5	x	x	x	x	x	x	x
CCCNC(=O)c1nnsc1S(=O)(=O)c1ccc(Cl)cc1	70*	-3	18	84*	35*	77*	37*	9	99*	80*	108*	85*	23*
CC(=NNc1nc2ccccc2o1)c1ncccn1	6	-12	x	27*	26*	3	20	10	99*	x	x	34*	30*
COc1cccc(C=C(C#N)C(=O)c2ccccc2)c1	x	-4	x	-7	x	12	x	x	x	x	x	x	x
COC(=O)c1ccc(NC(=O)c2nc(S(=O)(=O)Cc3cccc(C)c3)ncc2Cl)cc1	52*	0	x	18	42*	44*	33*	27	100*	92*	95*	x	x
CN1CCC(N2CCN(C3CN(C4CCCC4)S(=O)(=O)C3)CC2)CC1 (stereo not drawn)	x	2	x	0	x	4	x	x	x	x	x	x	x
O=C(COc1ccc(Cl)cc1Cl)Nc1ccc(Cl)cn1	-29	4	4	-22	3	-5	x	x	x	x	x	x	x
